# Laboratory results from PubChem BioAssay (NCI).
# This is part of a sample that, as a whole, favours compounds with a hit. Of some 79,000 tested, about 15% had one in any assay. Unmarked numbers belong to inactive results. Active and inactive are the calls of the source. No stated cut-off is given here; in the data, active means growth inhibition above about 70%; inactive means the rest.
# Columns and labels:
# [1] = NCI Yeast Anticancer Drug Screen. Data for the rad50 strain (AID 155);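 further: 0% = growth of vehicle-only cultures of the same strain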; settings: S. cerevisiae rad50 strain growth inhibition, active compounds read high
# Outline: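 Compounds were tested on a yeast strain with an engineered DNA damage repair alteration; the reported value is growth inhibition normalised to vehicle treatment.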
# [2] = NCI Yeast Anticancer Drug Screen. Data for the mec2-1 strain (AID 157); settings: S. cerevisiae mec2-1 strain, active compounds read high
# Outline: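 Test agents were screened against the mec2-1 yeast strain, with defined DNA repair or cell cycle alteration. Growth was scored as inhibition against vehicle-only controls.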
# [3] = NCI Yeast Anticancer Drug Screen. Data for the sgs1 mgt1 strain (AID 161);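 further: 0% = growth of cultures given vehicle only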; settings: S. cerevisiae sgs1 mgt1 strain, active compounds read high
# Outline: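 Test agents were incubated with a DNA-repair-mutant yeast strain. Growth was then read and compared against vehicle-treated controls.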
# [4] = NCI Yeast Anticancer Drug Screen. Data for the cln2 rad14 strain (AID 165);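 further: 0% = growth equal to vehicle treated cultures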; settings: S. cerevisiae cln2 rad14 strain, active compounds read high
# Outline: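 Growth of compound-exposed yeast (cln2 rad14 genotype) measured and expressed as inhibition relative to vehicle.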
# [5] = NCI Yeast Anticancer Drug Screen. Data for the bub3 strain (AID 167); settings: S. cerevisiae bub3 mutant strain, active compounds read high
# Outline: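 Growth of a checkpoint-deficient yeast mutant is measured after compound exposure. Values represent inhibition relative to vehicle.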
# [6] = NCI Yeast Anticancer Drug Screen. Data for the mlh1 rad18 strain (AID 175); settings: S. cerevisiae mlh1 rad18 strain growth inhibition, active compounds read high
# Outline: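 In this whole-cell yeast screen, a strain with altered DNA damage repair is challenged with compound, and its growth is measured against matched vehicle-treated controls.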
# [7] = at 5.0 µM (retest, dose inferred, filed as 0.5)
# [8] = at 50.0 µM (retest, dose inferred, filed as 5.0)
SMILES,"growth inhibition [1, 7] [%]","growth inhibition [1, 8]",growth inhibition ([1]; at 50.0 µM),"growth inhibition [2, 7] [%]","growth inhibition [2, 8]",growth inhibition ([2]; at 50.0 µM),"growth inhibition [3, 7] [%]","growth inhibition [3, 8]",growth inhibition ([3]; at 50.0 µM),"growth inhibition [4, 7] [%]","growth inhibition [4, 8]",growth inhibition ([4]; at 50.0 µM),"growth inhibition [5, 7] [%]","growth inhibition [5, 8]",growth inhibition ([5]; at 50.0 µM),"growth inhibition [6, 7] [%]","growth inhibition [6, 8]",growth inhibition ([6]; at 50.0 µM)
CC(C)OC(=O)C1C=CCc2c(O)ccc(O)c21 (stereo not given),8,25%,21.2%,15,24%,11.8%,12,44%,61%,7,22%,65.9%,4,24%,52%,11,35%,86.2% (active)
Cc1nc2c(nc1C)C(=O)C1=C(C2=O)C2C=CC1CC2,0,87% (active),89.8% (active),-2,90% (active),74.6% (active),2,94% (active),94.7% (active),-3,68%,57%,24,94% (active),93.5% (active),2,93% (active),91.8% (active)
Nc1ccc(N)c2c1C(=O)c1ccccc1C2=O,32,72% (active),83.2% (active),-1,11%,11.7%,2,14%,24.6%,3,3%,6.9%,0,24%,31.3%,5,22%,50.6%
O=Cc1c(O)ccc2ccccc12,12,99% (active),99.2% (active),8,98% (active),99.4% (active),11,99% (active),99.2% (active),6,99% (active),99% (active),2,98% (active),99.5% (active),17,98% (active),99.2% (active)
O=[N+]([O-])c1cccn2nc(C3OC(CO)C(O)C3O)nc12 (stereo not given),3,13%,-11.2%,-3,-2%,-4.8%,0,7%,-14.7%,3,-4%,34.4%,0,-1%,-11.4%,-2,3%,-4.65%
CCOC(=O)/C(C#N)=C\c1ccc(N(CCC(=O)O)CCC(=O)O)c(I)c1,1,77% (active),-6.7%,-4,77% (active),33.5%,3,37%,-5.3%,-7,77% (active),53.8%,35,93% (active),-13.1%,10,77% (active),-6.35%
O=C(O)c1ccccc1C(=O)c1ccc2c(c1)Cc1ccccc1-2,-5,9%,68.6%,-3,4%,41.3%,-4,7%,44.9%,-28,31%,74.8% (active),4,5%,42.8%,3,26%,76% (active)
CCCCCCCCCCCCCCNC(=O)CCC(NC(=O)c1ccc(N(C)Cc2cnc3nc(N)nc(N)c3n2)cc1)C(=O)NCCCCCCCCCCCCCC (stereo not given),28,94% (active),64.9%,22,96% (active),84.7% (active),19,93% (active),86.3% (active),3,77% (active),45.1%,24,93% (active),68.7%,24,91% (active),20.8%
CC(=O)/C=N/Nc1ccccc1,15,20%,42.1%,3,7%,3.5%,-9,11%,33%,0,-8%,-9.5%,-1,3%,7.2%,14,32%,58.6%
COC(=O)c1nnn(-c2ccc(S(N)(=O)=O)cc2)c1C(=O)c1ccc(Cl)c(Cl)c1,1,98% (active),98.5% (active),22,99% (active),98% (active),20,99% (active),98.2% (active),19,98% (active),96% (active),30,99% (active),94.8% (active),22,99% (active),98.3% (active)
